Source: PubChem
PRC2 inh – inhibitors of human EZH2/PRC2 methyltransferase | Q15910 | PRC2 H3K27 methylation, DELFIA TRF, 1 h | inhibition, % at 12.5 µM | hit rate 0.35% among 57,000 | AID 651548;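 active = mean inhibition of replicates at least 50% and every single replicate also reaching 50%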;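 also: dimethyl H3K27 on biotinylated H3 21-44 peptide detected by antibody; plate controls were median neutral control wells for no effect and median positive control wells for full effect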
Target sequence (Q15910 whole entry, looked up): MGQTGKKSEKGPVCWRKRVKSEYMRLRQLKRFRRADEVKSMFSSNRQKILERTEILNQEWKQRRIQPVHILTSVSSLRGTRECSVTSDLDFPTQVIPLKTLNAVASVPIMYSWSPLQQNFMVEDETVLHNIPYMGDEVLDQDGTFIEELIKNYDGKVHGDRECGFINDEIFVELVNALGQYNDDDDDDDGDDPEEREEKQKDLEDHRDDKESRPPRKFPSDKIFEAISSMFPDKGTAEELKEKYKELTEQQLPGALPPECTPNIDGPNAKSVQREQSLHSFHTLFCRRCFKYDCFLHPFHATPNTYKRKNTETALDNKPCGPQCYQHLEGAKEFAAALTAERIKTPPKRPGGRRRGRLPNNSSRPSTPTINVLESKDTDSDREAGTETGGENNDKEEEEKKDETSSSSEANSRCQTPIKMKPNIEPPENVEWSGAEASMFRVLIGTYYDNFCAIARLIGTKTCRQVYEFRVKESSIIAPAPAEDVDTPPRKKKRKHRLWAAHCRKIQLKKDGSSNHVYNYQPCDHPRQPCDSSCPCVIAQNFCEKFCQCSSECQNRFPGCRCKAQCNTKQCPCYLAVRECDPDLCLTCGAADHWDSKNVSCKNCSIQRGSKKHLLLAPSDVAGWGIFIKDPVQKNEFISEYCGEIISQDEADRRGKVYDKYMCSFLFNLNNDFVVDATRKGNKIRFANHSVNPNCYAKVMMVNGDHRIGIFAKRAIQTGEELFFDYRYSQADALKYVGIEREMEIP
* hit, by the source's call. Only a selection was taken, and hits are over-represented in it overall.

SMILES | PRC2 inh
O=C(N/N=C/c1cc(O)ccc1O)c1ccccn1 | 7
O=C1c2c(O)cc(O)cc2OC(c2ccc(O)cc2)C1C1C(=O)c2c(O)cc(O)cc2OC1c1ccc(O)cc1 (stereo not drawn) | -7
CC(C)(C)c1ccc(S(=O)(=O)NCC(=O)Nc2cccc(Cl)c2)cc1 | 4
NC(=O)[C@@H]1[C@H]2C(=O)O[C@H](c3ccccc3)[C@H](c3ccccc3)N2[C@H](c2ccccc2OCCO)[C@@]12C(=O)Nc1ccc(C#CCCO)cc12 | -38
CCOC(=O)c1c(-c2ccc(Cl)cc2)csc1NC(=O)C1CCCCC1C(=O)O (stereo not drawn) | 58*
N#C[C@@H](O[C@@H]1O[C@H](CO)[C@@H](O)[C@H](O)[C@H]1O[C@@H]1O[C@H](CO)[C@@H](O)[C@H](O)[C@H]1O)c1ccccc1 | -11
COc1ccc([N+](=O)[O-])cc1NC(=O)CN(c1ccc(Cl)c(Cl)c1)S(C)(=O)=O | -4
Cn1c(=O)c([N+](=O)[O-])c(NCc2ccco2)c2ccccc21 | -10
O=c1c(O[C@@H]2OC[C@H](O)[C@H](O)[C@H]2O)c(-c2ccc(O)c(O)c2)oc2cc(O)cc(O)c12 | 69*
Cc1ccc(C)c(NC(=O)CSc2ncnc3sc4c(c23)CCC4)c1 | -3
COc1ccc(OCc2nc3ccccc3n2Cc2c(F)cccc2Cl)cc1 | 28
COc1ccccc1CN1C(=O)c2ccccc2[C@@]2(Cc3ccccc3N(C(C)C)C2=O)[C@@H]1c1ccc(CO)cc1 | 0
Cc1cc(C(F)(F)F)nc(SCc2cccc(C(=O)O)c2)n1 | -7
CC1OC(OCC2OC(Oc3c(-c4ccc(O)c(O)c4)oc4cc(O)cc(O)c4c3=O)C(O)C(O)C2O)C(O)C(O)C1O (stereo not drawn) | 0
O=C(/C=C/c1ccc(O)cc1)O[C@@H]1CC(O)(C(=O)O)C[C@@H](OC(=O)/C=C/c2ccc(O)cc2)C1O (stereo partly drawn) | 76*
O=C(N/N=C/c1ccc(B(O)O)cc1)c1ccccc1O | -10
C[C@@H]1CN([C@@H](C)CO)C(=O)c2cc(NS(=O)(=O)c3cccs3)ccc2O[C@H]1CN(C)Cc1ccc(-c2ccccc2)cc1 | 60*
CC(=O)c1ccc(NC(=O)CSc2nc(-c3ccccc3)c(C#N)c(=O)[nH]2)cc1 | -8
CCn1c(SCC(=O)c2ccc(OC)cc2)nnc1-c1ccc(Cl)cc1 | -4
CCCC(O)/C(=C/C1=C(C(=O)CC(CC(=O)O)OC(N)=O)C(=O)c2cccc(O)c2C1=O)CC(C(=O)O)[N+](C)(C)C (stereo not drawn) | -1
O=S(=O)(N[C@@H]1CCN(Cc2ccc(OCCO)cc2)C1)c1cc(C(F)(F)F)ccc1Cl | -12
C=C1CC(O)C2C(=C)C(=O)OC2C2C(=C)C(OC3OC(CO)C(O)C(OC(=O)/C=C/c4ccc(O)c(O)c4)C3O)CC12 (stereo not drawn) | 76*
Cc1ccc(-n2nc3cc(C)c(NC(=O)COc4cccc(C)c4)cc3n2)cc1 | -6
O=C(NO)c1ccc(C(=O)N/N=C/c2ccc(OCCO)cc2)cc1 | 28
COc1ccccc1OCC(=O)Nc1cc(Cl)ccc1O | -5
SMILES | PRC2 inh
CC(C)(C)c1ccc(OCC(=O)Nc2ccc(C(=O)Nc3ccccc3C(=O)O)cc2)cc1 | 64*
CC(Oc1cccc(NC(=O)c2cccc([N+](=O)[O-])c2)c1)C(=O)c1cccc(Cl)c1 (stereo not drawn) | 10
COc1cc2c(cc1NC(=O)COc1ccc(Br)cc1Cl)oc1ccccc12 | -6
Cc1ccc(-c2ccc3c(c2)O[C@H](CN(C)Cc2ccc(C(=O)O)cc2)[C@@H](C)CN([C@H](C)CO)S3(=O)=O)cc1 | 50*
Cc1cc(C(F)(F)F)nc(SCC(=O)Nc2ccc(Cl)cc2)n1 | -3
Cc1cc(C)nc(NS(=O)(=O)c2ccc(N)cc2)n1 | 8
O=C(CCCCCCC(=O)Nc1ccccc1O)N/N=C/c1ccc[nH]1 | 13
Cc1cc(C)c(-n2c(O)c(C=Nc3cccc(O)c3)c(=O)[nH]c2=O)c(C)c1 | 8
O=C(O)c1cccc(CSc2nc(-c3ccc(Cl)cc3)cc(C(F)(F)F)n2)c1 | 50*
COC(=O)c1ccccc1NC(=O)CSc1nnnn1-c1cccc2ccccc12 | 15
O=C(NC1CC1)C1=C[C@H](c2csc3ccccc23)C[C@H](OCc2ccc(CO)cc2)O1 | 4
COc1c(O)cc2c(c1O)[C@H]1O[C@H](CO)[C@@H](O)[C@H](O)[C@@H]1OC2=O | 8
CC(C)=CCc1cc(O[C@@H]2O[C@H](CO)[C@@H](O)[C@H](O)[C@H]2O)cc(CC=C(C)C)c1C(O)C(=O)O (stereo partly drawn) | 99*
COC(=O)CCCCCCC(=O)N/N=C/c1ccc(OCC(N)=O)cc1 | -18
CN(CC(=O)Nc1cccc(Cl)c1)S(=O)(=O)c1ccc2ccccc2c1 | 42
O=C(CCCCCCC(=O)Nc1ccccc1O)N/N=C/c1ccccc1C(=O)O | 12
Cc1ccc(NC(=O)COc2ccc3c(=O)c(-c4ccccc4Cl)coc3c2)cc1 | -1
COc1cc(C[C@H]2CO[C@H](c3ccc(O[C@@H]4O[C@H](CO)[C@@H](O)[C@H](O)[C@H]4O)c(OC)c3)[C@H]2CO)ccc1O | 100*
COc1cc(/C=C/C(=O)O[C@@H]2C[C@@](O)(C(=O)O)C[C@@H](O)[C@@H]2O)ccc1O | 90*
COc1ccc(Cl)cc1NC(=O)CC(C(=O)O)N1CCNCC1 (stereo not drawn) | -5
C=C1C2=C(O[C@H](/C(C)=C/C(C)CC(C)CC)[C@@H](O)[C@@H]2O)C(=O)N1OC (stereo partly drawn) | -6
CC1(C)CC[C@]2(C(=O)O[C@@H]3O[C@H](CO)[C@@H](O)[C@H](O)[C@H]3O)CC[C@]3(C)C(=CCC4[C@@]5(C)CC[C@H](OC6O[C@H](CO)[C@@H](O)[C@H](O[C@@H]7O[C@H](CO)[C@@H](O)[C@H](O)[C@H]7O)[C@H]6O)C(C)(C)C5CC[C@]43C)[C@@H]2C1 (stereo partly drawn) | -18
CCc1sc(-c2ccc(Cl)cc2)nc1C(=O)OC | 23
O=C(O)CCCCCC(=O)N/N=C/c1ccc(C(F)(F)F)cc1 | 3
COc1cc(-c2oc3cc(O)cc(O)c3c(=O)c2O[C@@H]2O[C@H](CO)[C@@H](O)[C@H](O)[C@H]2O)ccc1O[C@@H]1O[C@H](CO)[C@@H](O)[C@H](O)[C@H]1O | -9
SMILES | PRC2 inh
O=C(NO)c1ccc(C(=O)N/N=C/c2ccc(O)cc2)cc1 | 4
COc1cc(S(=O)(=O)NCc2ccco2)ccc1Br | -19
Cc1ccc2c(CC(=O)Nc3cccc([N+](=O)[O-])c3)coc2c1C | 51*
CN(C)CCCOc1ccc(/C=N/NC(=O)c2ccccc2O)cc1 | 3
COc1ccc(S(=O)(=O)N(C)CC(=O)Nc2cccc(C)c2C)cc1Cl | -6
C=C/C=C/[C@@H]1C(=C)CN([C@@H](Cc2ccc(N=[N+]=[N-])cc2)C(=O)OC)[C@H]1[C@@H](O)Cc1ccccc1 | -6
C[C@@H]1CN([C@@H](C)CO)S(=O)(=O)c2ccc(C3=CCCCC3)cc2O[C@@H]1CN(C)Cc1ccccc1 | 27
CCOC(=O)CSc1nc(-c2ccccc2)nc2sc3c(c12)CCCC3 | 5
Cc1ccc(NC(=O)CSc2nnnn2C2CC3CCC2C3)cc1 (stereo not drawn) | 14
N#Cc1c(-c2ccccc2)nc(SCC(=O)Nc2cccc(C(F)(F)F)c2)[nH]c1=O | 39
Cc1cccc(C)c1N(CC(=O)NC1CCCCC1)S(C)(=O)=O | 11
Cc1cccc(NC(=O)c2ccc(OCC(=O)Nc3ccc(Cl)c(Cl)c3)cc2)c1C | 4
